Tested on: HepG2
Test: GSK_TCMDC: Percent inhibition of human HepG2 cell line. Test compounds present at 10uM.
Type: functional

| Compound | Inhibition [%] |
| --- | --- |
| O=C(Nc1ccc(-c2cncc(NCCCN3CCCC3)c2)cc1)c1ccccc1 | 0 |
| O=C(Cc1ccc(-c2ccccc2)cc1)N[C@H]1CCN(Cc2ccc(OCCCN3CCCCC3)cc2)C1 | 36 |
| CN(N=Cc1ccccc1)C(=N)NCCCC#Cc1cccc(CN2CCCC2)c1 | 16 |
| Clc1ccc(Nc2nc(NCc3ccccc3)nc(N/N=C/c3ccccn3)n2)cc1 | 41 |
| Br.CC1(C)NC(N)=NC(=N)N1OCCCCCCOc1ccc(Cl)c2ccccc12 | 62 |
| Cc1cccc(C)c1C1CCN(C2CCC(NC(=O)/C=C/c3ccccc3)CC2)CC1 (centres undefined) | 42 |
| CCn1cc2c3c(cc(C(=O)N[C@@H](Cc4ccccc4)[C@H](O)CNCc4cccc(OC)c4)cc31)N(C)S(=O)(=O)CC2 | 0 |
| CCC(C)(C)C1CCc2[nH]c3ccccc3c(=O)c2C1 (centres undefined) | 16 |
| CC(C)(C)OC(=O)C1CCCN(Cc2ccc(-c3cccc(-c4nc5ccccc5[nH]4)c3)cc2)C1.O=C(O)C(F)(F)F (centres undefined) | 37 |
| COC(=O)c1ccc2c(c1)nc(Nc1cccc(F)c1)n2CC(O)c1ccccn1 (centres undefined) | 0 |
| CS(=O)(=O)N(c1ccccc1)c1cc(C(=O)N[C@@H](Cc2ccccc2)[C@H](O)CNC2CCCCC2)cc(N2CCCC2=O)c1 | 8 |
| N#Cc1ccc(-c2ccc(C(=O)NCCCCN3CCC(n4cnc5ccccc54)CC3)cc2)cc1 | 15 |
| CN(C)CCOc1cc(NC(=O)Nc2ccc(-c3ccccc3)cc2)ccc1I | 9 |
| COc1ccc(-c2cccc(NC(=O)c3cccc(Cl)c3)c2)cc1CN1CCN(C)CC1.O=C(O)C(F)(F)F | 27 |
| COc1cccc2cc(C(=O)N[C@@H](CC(C)C)C(=O)N[C@H](/C=N/NC(=O)c3ccccc3)Cc3c[nH]cn3)oc12 | 3 |
| COc1cccc2cc(C(=O)N[C@@H](CC(C)C)C(=O)N[C@H](/C=N/NC(=O)N3CCN(C)CC3)CCc3ccccc3)oc12.Cl | 1 |
| O=C(C=Cc1ccc(Cl)c(Cl)c1)NCCCCCN1CCC(CCCNC(=O)C2CC2c2ccccc2)CC1 (centres undefined) | 45 |
| C(=NN=c1cc[nH]c2ccccc12)c1ccncc1 | 7 |
| Cc1ccc(CNC(=O)[C@H](CC(C)C)Nc2cc(C)nc(NCC3CCCCC3)n2)cc1.O=C(O)C(F)(F)F | 6 |
| CCOC(=O)NCC(=O)Nc1cccc(-c2cccc(-c3nc4cccc(C)c4[nH]3)c2)c1 | 14 |

| Compound | Inhibition [%] |
| --- | --- |
| CCOc1ccc(-c2nc(NC(=O)CS(=O)(=O)c3ccccc3)sc2C)cc1 | 6 |
| N=C(N)NCCCCN(Cc1ccccc1)c1ccccc1 | 0 |
| CC[C@H](C)CNC(=O)c1ccnc(-c2cccc(CN(C)C3CCN(C)CC3)c2)c1.O=C(O)C(F)(F)F | 0 |
| COc1ccc(CCn2c(=N)c(C(=O)NCc3ccc(C)cc3)cc3c(=O)n4ccccc4nc32)cc1 | 13 |
| O=S(=O)(c1cc(Cl)ccc1Cl)N1CCCCC(c2ccc(C(F)(F)F)cc2)=N1 | 15 |
| O=C(NCCN1CCCC1)N1CCCN(c2ncnc3cc(-c4ccc(F)cc4)sc23)CC1.O=C(O)C(F)(F)F | 5 |
| CC1(C)N=C(N)N=C(N)N1c1cc(Cl)c(Cl)c(Cl)c1.CCS(=O)(=O)O | 68 |
| CCN(CC)CC(O)CNc1c2ccc([N+](=O)[O-])cc2nc2cc(OC)c(OC)cc12.Cl (centres undefined) | 78 |
| CC1CC(C)CN(CCCNc2ccc(C(=O)Nc3ccc(C(F)(F)F)cc3)cc2[N+](=O)[O-])C1 (centres undefined) | 31 |
| Cc1cc(N[C@@H](Cc2ccccc2)C(=O)NCCc2ccccc2)nc(NCCc2cccs2)n1.O=C(O)C(F)(F)F | 12 |
| CN1CCN(CCCN(Cc2cccc(-c3cccc(CNC4CCCC4)c3)c2)C(=O)CCC2CCCC2)CC1.O=C(O)C(F)(F)F | 35 |
| C#CCNCc1ccc(-c2ccc(-c3nc4cc(C(F)(F)F)ccc4[nH]3)s2)cc1.O=C(O)C(F)(F)F | 37 |
| O=C(/C=C/c1ccc(Cl)c(Cl)c1)NCCCCCN1CCC(NC(=O)Nc2ccc(Oc3ccccc3)cc2)C1 (centres undefined) | 35 |
| Br.CCC(CCON1C(N)=NC(N)=NC1(C)C)c1ccc(Cl)cc1 (centres undefined) | 66 |
| CC1(C)N=C(N)N=C(Nc2ccc(Cl)cc2)N1.Cl | 8 |
| CC1CN(c2ccnc3ccc(Sc4ccc(Oc5ccccc5)cc4)cc23)CC(C)N1.Cl (centres undefined) | 33 |
| CC(C)(C)c1ccc2[nH]c(-c3ccc(/C=C/C(=O)NCc4ccc(Cl)c(Cl)c4)cc3)nc2c1 | 41 |
| CC(C)Oc1ccc(C=CC(=O)Nc2noc3ccccc23)cc1 | 2 |
| O=S(=O)(Nc1cccc(CCN2CCC(N3CCCCC3)CC2)c1)c1ccccc1C(F)(F)F | 21 |

Reference: ChEMBL document CHEMBL1157539, “Thousands of chemical starting points for antimalarial lead identification” (Nature, 2010)
